About 2,000 (36%) of roughly 5,500 compounds were called active. Inconclusive results (about 18%) are left out. No stated cut-off is given here; in the data, active means normalized growth mostly below about 0.91 (no sharp cut-off); inconclusive means no clear call, values can overlap the other calls; inactive means mostly above about 0.92. This is one part of the list.
Assay: chemical genetic growth profiling, strain panel (AID 1159580);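 further: tested at 20 µM; growth read once vehicle control cultures reached saturation at 30 °C; 1 = growth at the plate median or of vehicle wells; lower values mean less growth of the strain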
Details: growth OD

Measured: normalized growth

N#CCCN1C(=O)C2(OCCO2)c2ccccc21
inactive: S. cerevisiae deletion strains, locus YAL013W, strain DEP1, hits give low values 1.01 | S. cerevisiae deletion strains, locus YBR229C, strain ROT2, hits give low values 1.01 | S. cerevisiae deletion strains, locus YCL061C, strain MRC1, hits give low values 1 | S. cerevisiae deletion strains, locus YDL101C, strain DUN1, hits give low values 0.976 | S. cerevisiae deletion strains, locus YDR150W, strain NUM1, hits give low values 0.977 | S. cerevisiae deletion strains, locus YEL061C, strain CIN8, hits give low values 0.997 | S. cerevisiae deletion strains, locus YGR078C, strain PAC10, hits give low values 1 | S. cerevisiae deletion strains, locus YHR030C, strain SLT2, hits give low values 1 | S. cerevisiae deletion strains, locus YHR087W, strain rtc3, hits give low values 0.991 | S. cerevisiae deletion strains, locus YJL187C, strain SWE1, hits give low values 1 | S. cerevisiae deletion strains, locus YJR043C, strain POL32, hits give low values 1 | S. cerevisiae deletion strains, locus YJR075W, strain HOC1, hits give low values 1 | S. cerevisiae deletion strains, locus YLR039C, strain RIC1, hits give low values 1.02 | S. cerevisiae deletion strains, locus YLR058C, strain SHM2 (second series), hits give low values 1 | S. cerevisiae deletion strains, locus YLR085C, strain ARP6, hits give low values 1.02 | S. cerevisiae deletion strains, locus YLR262C, strain YPT6, hits give low values 1.02 | S. cerevisiae deletion strains, locus YML094W, strain GIM5, hits give low values 0.986 | S. cerevisiae deletion strains, locus YMR219W, strain ESC1, hits give low values 1.01 | S. cerevisiae deletion strains, locus YMR263W, strain SAP30, hits give low values 1.05 | S. cerevisiae deletion strains, locus YMR307W, strain GAS1, hits give low values 1.05 | S. cerevisiae deletion strains, locus YNL153C, strain GIM3, hits give low values 1.02 | S. cerevisiae deletion strains, locus YNL298W, strain CLA4 (second series), hits give low values 1 | S. cerevisiae deletion strains, locus YNL322C, strain KRE1, hits give low values 0.997 | S. cerevisiae deletion strains, locus YNR030W, strain Alg12, hits give low values 1 | S. cerevisiae deletion strains, locus YOL006C, strain TOP1, hits give low values 1.02 | S. cerevisiae deletion strains, locus YPL055C, strain LGE1, hits give low values 1.02 | S. cerevisiae deletion strains, locus YPL241C, strain CIN2, hits give low values 1.01 | S. cerevisiae deletion strains, locus YPR135W, strain CTF4, hits give low values 1.09 | S. cerevisiae strains, strain wild type, hits give low values 1.02
